Counter-ions that a name gives are not always drawn.

The test has as its system MOLM14. Briefly: cell viability relative to vehicle control; higher = less cytotoxic. Particulars: 10 µM; SRSF2 genotype: SRSF2 P95H/wt. The essentials:
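Screening covered the Selleck bioactive, kinase and epigenetic probe libraries, less identity-inconsistent compounds, on CRISPR-edited mutant clones and isogenic wild-type clones of four leukaemia lines. Cells, at 2000 per well in 50 µL medium, received a single 10 µM acoustically dispensed dose. After 48 h the supernatant was removed and CellTiter-Glo luminescence was read. Viability was analysed in Genedata Screener as percent of the on-plate vehicle control.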
Take `COC(=O)c1ccc(O)c(C(=O)OC)c1` [Dimetghyl 4-Hydroxyisophthalate]: the cell viability came to 97.3%.
Next, `CN1CCN(c2cccc(Nc3nc4c(-c5ccc(S(C)(=O)=O)cc5)cccn4n3)c2)CC1`: 3.24%.
Next, `NS(=O)(=O)c1cc2c(cc1Cl)NC(C(Cl)Cl)NS2(=O)=O` (centres undefined) [Trichlormethiazide (Achletin)]: 94.7%; `Nc1[nH]cnc2ncnc1-2` [Adenine hydrochloride]: 105%; `Nc1ccc(C(=O)O)c(O)c1` [Sodium 4-Aminosalicylate]: 88.7%.
For the compound `O=c1c(-c2ccc(O)cc2)coc2cc(O[C@@H]3O[C@H](CO)[C@@H](O)[C@H](O)[C@H]3O)cc(O)c12` [Genistin (Genistoside)], the cell viability came out at 89%.
Turning to `CC(C)=CCC[C@](C)(O[C@@H]1O[C@H](CO[C@@H]2OC[C@H](O)[C@H](O)[C@H]2O)[C@@H](O)[C@H](O)[C@H]1O)[C@H]1CC[C@]2(C)[C@@H]1[C@H](O)C[C@@H]1[C@@]3(C)CC[C@H](O[C@@H]4O[C@H](CO)[C@@H](O)[C@H](O)[C@H]4O[C@@H]4O[C@H](CO)[C@@H](O)[C@H](O)[C@H]4O)C(C)(C)[C@@H]3CC[C@]12C` [Ginsenoside Rb2], the cell viability was determined as 92.2%.
For `COc1ccc(COc2ccc(Cc3cnc(N)nc3N)cc2OC)cc1`, the cell viability worked out at 86.6%.
As for `CCN(CC)CCCC(C)Nc1c2ccc(Cl)cc2nc2ccc(OC)cc12` (centres undefined) [Quinacrine Dihydrochloride Dihydrate], the cell viability was found to be 0.54%.
To `Cc1c(-c2ccnn2C)cc(C(=O)NCc2ccc(S(C)(=O)=O)cn2)c(=O)n1-c1cccc(C(F)(F)F)c1` belongs 109%.
Next, `O=C(O)Cc1ccc2c(c1)C(=O)c1ccccc1CO2` [Isoxepac]: 100%; `CC1(C)S[C@@H]2[C@H](NC(=O)Cc3ccccc3)C(=O)N2[C@H]1C(=O)O` [Penicillin G Sodium]: 96.9%; `O=[N+]([O-])c1ccc(Sc2cccc[n+]2[O-])c2nonc12`: 0.22%.
As to `COC(=O)c1cc(OC)c2c(c1-c1c(C(=O)OC)cc(OC)c3c1OCO3)OCO2` [Bifendate], the cell viability was determined as 99.3%.
To `N#Cc1ccc(-c2c(-c3ncn[nH]3)sc(N3CCOCC3)c2C#N)c(F)c1` belongs 27.8%; to `Cc1ncc(CCCN(C)C)cc1Nc1ncc2c(n1)-c1ccc(C(F)(F)F)cc1NC(=S)C2`, 18.3%; to `Nc1ccccc1NC(=O)c1cnccn1`, 75.5%.
In the case of `N[C@@H]1CCCN(c2c(/C=C3\SC(=O)NC3=O)cccc2-c2ccccc2)C1`, the cell viability stood at 90.8%.
Consider `O=C(O)CCCC[C@@H]1CCSS1` (racemic) [Thioctic acid], for which the cell viability was determined as 92.8%.
With `COc1cn(-c2ccc(-n3cccn3)cc2F)nc(-c2ccnn2-c2ccccc2)c1=O`, the cell viability was 107%.
Next, `COc1ccc(S(=O)(=O)N(CCO)c2ccccc2CN(C)C/C=C/c2ccc(Cl)cc2)cc1` [KN-93 Phosphate]: 45.5%; `CC(C)OC(=O)C(C)(C)Oc1ccc(C(=O)c2ccc(Cl)cc2)cc1` [Fenofibrate (Tricor, Trilipix)]: 93.7%.
Take `Cc1cc2c3c([n+](C)c4ccc(F)cc4c3c1)-c1cc(F)ccc1N2C` [RHPS 4 methosulfate]: the cell viability was determined as 5.12%.
Turning to `COc1cc(Nc2ncc(F)c(Nc3ccc4c(n3)NC(=O)C(C)(C)O4)n2)cc(OC)c1OC`, the cell viability amounted to 22.3%.
Turning to `COc1cc2ncnc(Nc3ccc(Oc4ccccc4)cc3C)c2cc1OC`, the cell viability amounted to 37.5%.
As to `Cn1cc(-c2ccc(S(=O)(=O)n3ccc(/C=C/C(=O)Nc4ccccc4N)c3)cc2)cn1`, the cell viability was determined as 7.6%.
`Cn1cc(CNCC2CCN(c3ncc(C(=O)NO)cn3)CC2)c2ccccc21`: the cell viability stood at 0.72%.
Take `N[C@@H]1CN(c2c(F)cc3c(=O)c(C(=O)O)cn([C@@H]4C[C@@H]4F)c3c2Cl)CC12CC2` [Sitafloxacin hydrate]: the cell viability worked out at 105%.
Consider `COC(=O)C1=C(C)NC(C)=C(C(=O)OC(C)C)C1c1cccc2nonc12` (centres undefined) [Isradipine (Dynacirc)], for which the cell viability amounted to 101%.
Next, `O=C(Nc1nccs1)C(c1cc(F)ccc1O)N1Cc2ccccc2C1=O` (centres undefined): 98%.
To `Nc1cc(F)ccc1NC(=O)/C=C/c1cnn(C/C=C/c2ccccc2)c1` belongs 90.5%; to `C=C1[C@H](O)C[C@H]2[C@@H](/C=C(\C)C(=O)[C@@]3(O)C[C@H](C)[C@H](O)[C@@H]3[C@H]1O)C2(C)C`, 99.8%.
Next, `O=C(Nc1cccc(C(F)(F)F)c1)Nc1cc(S(=O)(=O)NC2CC2)ccc1-c1ccsc1`: 92%; `CC(C)(NS(=O)(=O)c1ccc2c(Cl)cnc(N=C(N)N)c2c1)C(=O)O`: 101%.

A word on the cell viability: it is a read-out of living cells in per cent, often relative to untreated cells.
